Screens from PubChem.
p97 inhibitor: inhibitors of human p97 ATPase, primary screen, biochemical | inhibition, % at 8 µM | Transitional endoplasmic reticulum ATPase (Homo sapiens), P55072 | hit rate 0.42% among 220,000 | AID 1481, 2009 | recombinant p97 ATPase, Kinase-Glo ATP luminescence, 3 h; in the data active = inhibition above about 15%;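 note: 0% = DMSO vehicle and 100% = wells lacking enzyme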
Target sequence (P55072 whole entry, looked up): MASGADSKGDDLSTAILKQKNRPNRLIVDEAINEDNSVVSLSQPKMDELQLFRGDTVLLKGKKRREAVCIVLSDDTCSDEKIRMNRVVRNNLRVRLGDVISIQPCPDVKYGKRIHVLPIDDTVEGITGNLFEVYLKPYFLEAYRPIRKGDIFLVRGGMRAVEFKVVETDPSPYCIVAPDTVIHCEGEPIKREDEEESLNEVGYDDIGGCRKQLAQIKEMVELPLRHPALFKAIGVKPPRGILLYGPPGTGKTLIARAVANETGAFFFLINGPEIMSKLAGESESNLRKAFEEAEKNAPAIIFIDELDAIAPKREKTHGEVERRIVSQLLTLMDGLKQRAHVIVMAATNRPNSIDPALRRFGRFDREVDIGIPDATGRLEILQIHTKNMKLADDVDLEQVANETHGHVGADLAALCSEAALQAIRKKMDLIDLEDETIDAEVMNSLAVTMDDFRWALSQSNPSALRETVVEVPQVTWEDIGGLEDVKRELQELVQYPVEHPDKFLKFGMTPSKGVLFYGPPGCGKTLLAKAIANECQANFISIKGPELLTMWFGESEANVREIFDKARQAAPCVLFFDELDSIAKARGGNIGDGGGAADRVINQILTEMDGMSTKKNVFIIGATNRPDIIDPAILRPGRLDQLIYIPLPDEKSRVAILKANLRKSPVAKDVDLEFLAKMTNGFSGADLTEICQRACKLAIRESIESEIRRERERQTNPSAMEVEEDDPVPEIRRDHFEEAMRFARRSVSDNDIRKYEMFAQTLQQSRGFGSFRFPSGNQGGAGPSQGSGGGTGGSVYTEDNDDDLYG
INS promoter inh: inhibitors of insulin promoter-driven GFP, primary screen, imaging, TRM-6 cells (human fetal islet line), eGFP reporter, cell count. reporter expression induced with tamoxifen. inhibition, % at 2 µM. hit rate 0.9% among 130,000. AID 1273, 2008;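 active = inhibition above the mean plus 3 SD, with well images judged a real hit on visual review, cut at about 60% in these data, passing the limit was not always enough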
HCT116 PTEN-null: growth suppression of PTEN-null HCT116, primary screen, cell-based, CellTiter-Glo; hit rate 1.2% among 140,000; HCT116 PTEN-null viability, 60 h; stronger effect = lower value; viability, % at 10 µM; AID 827, 2007;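 active = viability at or below a set limit, 4 SD under the median of all tested compounds, cut at about 3.7% in these data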;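 note: PTEN knockout HCT116 line with beta catenin targeted HCT116 as companion control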
L major viab: Leishmania major promastigote growth inhibition, primary screen | Leishmania major promastigotes, resazurin fluorescence viability | inhibition, % at 10 µM | hit rate 9% among 200,000; in the data active = inhibition above about 50%;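 note: promastigotes grown with compound for 44 hours at 28 °C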
ROMK primary: ROMK potassium channel modulators, primary screen, cell-based, thallium flux, MLSMR library. AID 1918, 2009. ATP-sensitive inward rectifier potassium channel 1 (Homo sapiens), P48048. Tet-inducible ROMK, thallium flux fluorescence; actives lie on both sides. hit rate 2% among 130,000. B-score at 10 µM;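 active = signal ratio slope over the read window, or its plate-corrected B-score, at least 3 SD from the plate mean, either direction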;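 note: B-score of the F/F0 ratio slope over 7 to 12 s after thallium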
HCT116 bCat-KO: primary screen for growth suppressors in beta-catenin knockout HCT116 cells (colon tumor, human); HCT116 beta-catenin knockout viability, CellTiter-Glo, 60 h; stronger effect = lower value; viability, % at 10 µM; hit rate 1.5% among 140,000;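 active = viability at or under a set limit, the compound median less 4 SD, cut at about 6% in these data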;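 note: 0% = Hyamine 1622 control at 20 µM and 100% = untreated cell control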
ROMK hit retest: ROMK channel modulator hit retest, confirmation, cell-based, thallium flux, duplicate, resupplied hits | shares compounds with ROMK primary | fluorescence ratio; stronger effect = lower value | normalized thallium flux (F/F0 slope) at 10 µM | hit rate 54% among 3,000 | AID 1917, 2009;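 active = Flux at 10 µM at least 3 SD below or above vehicle control mean in one or both replicates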
* marks the source's active call; other numbers are inactive results. Sampled rows, rich in hits. Any-hit rate of the full collection: about 10%.

Cc1c(NC(=S)Nc2ccc(Cl)cc2)c(=O)n(-c2ccccc2)n1C was read as p97 inhibitor -2, L major viab -1 and ROMK primary 0.63.
Screening Clc1cccc2c1Sc1ccccc1CC2N1CCNCC1 (centres undefined) returned p97 inhibitor -4, INS promoter inh -3, HCT116 PTEN-null 0.8*, L major viab 100*, ROMK primary -3.1*, HCT116 bCat-KO 1.0* and ROMK hit retest 0.051*.
`Cc1cc2cc(CN(CCN(C)C)C(=S)NCc3ccco3)c(=O)[nH]c2cc1C` gave p97 inhibitor 5, L major viab 13, ROMK primary -3.7* and ROMK hit retest 0.059*.
Screening CSc1nc(C)cc(C)c1S(=O)(=O)c1ccccc1C returned p97 inhibitor -7, INS promoter inh 46, HCT116 PTEN-null 83, L major viab 18 and HCT116 bCat-KO 83.
For O=c1[nH]c(SCc2nc3c(cnn3-c3ccccc3)c(=O)[nH]2)nc2ccccc12 the results were p97 inhibitor 6, HCT116 PTEN-null 30, L major viab 0, ROMK primary -0.42 and HCT116 bCat-KO 22.
COc1ccccc1C(=O)NCc1ccccc1 was read as p97 inhibitor -1, INS promoter inh -14, HCT116 PTEN-null 107, L major viab -5, ROMK primary -0.068 and HCT116 bCat-KO 104.
Screening O=C(CSc1nc2c(sc3ccccc32)c(=O)n1CCO)NCc1ccco1 returned p97 inhibitor 7, INS promoter inh 25, HCT116 PTEN-null 94, L major viab -3 and HCT116 bCat-KO 86.
Screening CCCCCCCOC(=O)C[N+](C)(C)CCOC1CC2CCC1(C)C2(C)C (centres undefined) returned p97 inhibitor 3, HCT116 PTEN-null 1.3*, L major viab 100*, HCT116 bCat-KO 1.6* and ROMK hit retest 0.043*.
For CCOc1ccc(OCCn2ccnc2)cc1 the results were p97 inhibitor 3, INS promoter inh -49, HCT116 PTEN-null 99, L major viab 29, ROMK primary 0.59 and HCT116 bCat-KO 95.
`CC1=NNC(=O)C1C(c1cccc(O)c1)C(C#N)C#N` (centres undefined) gave p97 inhibitor 12, ROMK primary -2.4* and ROMK hit retest 0.076.
`COc1cccc(C2=NNC(=NCc3ccccc3)SC2)c1` gave p97 inhibitor 6, INS promoter inh -9, L major viab 32 and ROMK primary 0.088.
Screening COc1ccc2[nH]c3c(N4CC(C)OC(C)C4)ncnc3c2c1 (centres undefined) returned p97 inhibitor 2, INS promoter inh 19, HCT116 PTEN-null 79, L major viab 39, ROMK primary -1.1 and HCT116 bCat-KO 92.
Screening Cc1ccc(C(=O)c2cc([N+](=O)[O-])ccc2N2CCCCC2)c(C)c1 returned p97 inhibitor -2, INS promoter inh -148, HCT116 PTEN-null 17, L major viab 26, ROMK primary 2.7*, HCT116 bCat-KO 17 and ROMK hit retest 0.083.
For CCCCC(=O)NS(=O)(=O)c1ccc(N=NN2CCOCC2)cc1 the results were p97 inhibitor -5, INS promoter inh 3, HCT116 PTEN-null 103, L major viab 14, ROMK primary 0.76 and HCT116 bCat-KO 91.
For O=C(Nc1cccc(Cl)c1Cl)c1ccc(-c2ccccc2)cc1 the results were p97 inhibitor -3, HCT116 PTEN-null 98, L major viab -8, ROMK primary 1.4 and HCT116 bCat-KO 87.
O=C(O)CC1(CC(=O)Nc2ccc(Br)cc2)CCCCC1 was read as p97 inhibitor 6, INS promoter inh 55, L major viab -6 and ROMK primary 0.093.
O=C1CC(N2CCN(Cc3ccc4c(c3)OCO4)CC2)C(=O)N1Cc1ccc(N2CCCC2=O)cc1 (centres undefined) was read as p97 inhibitor 2, INS promoter inh 0, HCT116 PTEN-null 92, L major viab 7, ROMK primary -0.49 and HCT116 bCat-KO 94.
For Cc1cc(C)nc(N2CCCC(C(=O)Nc3cc(F)ccc3C)C2)n1 (centres undefined) the results were p97 inhibitor 5, INS promoter inh 50, HCT116 PTEN-null 93, L major viab 8, ROMK primary 0.0038 and HCT116 bCat-KO 95.
Screening O=C(Cc1sc(-c2ccccc2Cl)nc1-c1ccccc1)Nc1ccc(F)cc1 returned p97 inhibitor 0, HCT116 PTEN-null 85, L major viab 11, ROMK primary 0.041 and HCT116 bCat-KO 79.
